An excerpt weighted towards active compounds, which were near 8.3% of everything screened.
RORg inh: qHTS for inhibitors of ROR gamma transcriptional activity; Drosophila S2 Gal4-RORgamma UAS-luciferase reporter, 20 h; Potency, µM (doses to about 53.6 µM), actives largely listed as inhibitors; 310,000 tested, 5.4% active; AID 2551, 2010; further: nearly all actives have a fitted effect of over 60% in size
Target sequence (P51450 whole entry, looked up, the tested form may be a part): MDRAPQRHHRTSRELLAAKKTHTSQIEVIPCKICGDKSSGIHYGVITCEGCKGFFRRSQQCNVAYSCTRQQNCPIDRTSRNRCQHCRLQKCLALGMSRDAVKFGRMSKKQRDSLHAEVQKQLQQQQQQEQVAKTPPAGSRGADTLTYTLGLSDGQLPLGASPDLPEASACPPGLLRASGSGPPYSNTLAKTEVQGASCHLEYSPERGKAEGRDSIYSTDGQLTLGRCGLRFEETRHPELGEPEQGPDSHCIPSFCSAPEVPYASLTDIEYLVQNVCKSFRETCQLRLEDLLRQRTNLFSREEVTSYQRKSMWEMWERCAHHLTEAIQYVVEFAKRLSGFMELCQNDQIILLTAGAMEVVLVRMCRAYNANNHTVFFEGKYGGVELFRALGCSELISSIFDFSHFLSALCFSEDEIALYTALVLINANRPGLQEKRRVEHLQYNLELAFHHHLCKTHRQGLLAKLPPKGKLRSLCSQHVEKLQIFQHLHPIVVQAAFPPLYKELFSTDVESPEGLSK
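Luminescence from a UAS-regulated Photinus luciferase reporter in stably transfected Drosophila Schneider cells is measured; decreased signal marks ROR gamma inhibition. Fusion expression is induced by 700 uM copper sulfate for 20 hr.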
Gal4-VP16 FLuc: VP16 counterscreen qHTS for inhibitors of ROR gamma transcriptional activity. Drosophila S2 Gal4-VP16 UAS-luciferase, luminescence, 20 h. Potency, µM (top dose mostly 53.6 µM), most hits filed as inhibitors. 310,000 tested, 3.5% active;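 further: Gal4-VP16 expression switched on by copper sulfate through the metallothionein promoter; nearly all actives have a fitted effect of over 50% in size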
SW480 rereplic: A quantitative high throughput screen for small molecules that induce DNA re-replication in SW480 colon adenocarcinoma cells | SW480 DNA re-replication, Hoechst DNA content imaging, 48 h | Potency, µM (top dose mostly 46.1 µM), most hits filed as activators | 340,000 tested, 1.8% active | AID 624297, 2012; further: nearly all actives have a fitted effect of over 55% in size
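Image-based read-out: total Hoechst fluorescence of nuclei (405 nm excitation, 500-530 nm emission), with hits raising the fraction of high-intensity nuclei. SW480 colon cells incubated 48 hr with compounds at 37 C.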
Chronic BCR inh: qHTS Assay to Find Inhibitors of Chronic Active B-Cell Receptor Signaling | AID 493014, 2011 | ABC-DLBCL IkBa-CBG/CBR reporter, luminescence ratio, 4 h | 340,000 tested, 0.05% active | Potency, µM (titrated, usually from 46.1 µM), hits mostly inhibitors; active means well fitted inhibition curve with a large enough effect in the signal ratio, with a control signal flat, not every such curve was filed as active; inconclusive means small, poorly fitted or top-dose-only effect, or effect the other way, or a change in a side signal; the % refers to the signal ratio
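TMD8 ABC-DLBCL cells carrying doxycycline-inducible green luciferase fused to IkappaBalpha plus unfused red luciferase were exposed to compounds (up to 46 uM) for 4 hrs at 37C. Activity came from the overlap-corrected green/red luminescence ratio.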
Giardia killer: Small Molecules that selectively kill Giardia lamblia: qHTS. AID 540267, 2011. Giardia lamblia trophozoite viability. 340,000 tested, 0.15% active. activity change, % at 7.66 µM, hits read low; in the data active means activity change below about -80%; inconclusive means between about -30% and that limit;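 further: parasites exposed to compound for two days anaerobically before the ATP read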
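Giardia trophozoites, 100 cells per well, were exposed to compounds for 48 hrs at 37 deg C under anaerobic conditions; viability was then read as ATP content by bioluminescence after 15-30 min at room temperature.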
MCF10A rereplic: A quantitative high throughput screen for small molecules that induce DNA re-replication in MCF 10a normal breast cells. MCF 10A DNA re-replication, Hoechst nuclear intensity, 48 h. Potency, µM (doses to about 46.1 µM), actives largely listed as activators. 350,000 tested, 2.9% active. AID 624296, 2012; further: nearly all actives have a fitted effect of over 50% in size
Numbers stand for hits; i = inactive; ? = inconclusive; nt = no result shown; [ ] = remark or other dose. Unless noted, the call rests on the fitted dose curve; in most records, active means well fitted curve in the direction sought with a large enough effect; inconclusive means small, poorly fitted or top-dose-only effect, or another doubt; inactive means no such curve, though single readings can be large; an effect the other way counts as inactive or inconclusive.

SMILES	RORg inh	Gal4-VP16 FLuc	SW480 rereplic	Chronic BCR inh	Giardia killer	MCF10A rereplic
O=C(c1ccccc1)N1N=C(C(F)(F)F)CC1(O)c1ccccc1 (configuration not stated)	i[1.91 µM]	?	i	i	i	i
Cc1cccc(N2CCN(Cc3ccoc3)CC2)c1C	i	i	?	i	i	20.6µM
O=C(NCc1ccccc1)C1CCCN1C(=O)Nc1ccccc1[N+](=O)[O-] (configuration not stated)	?	i	i	?	i	i
CCOC(=O)C1CCN(Cc2ccc(OC)c(C)c2OC)CC1	i	i	i	i	i	i
Cc1ccc(C(=O)Nn2cnnc2)cc1	i	i	i	i	i	i
CC(/C=N/NC(=O)c1cc(C(C)(C)C)[nH]n1)=C\c1ccccc1	i	i	i	i	i	?
O=C(NCc1ccncc1)C(=O)Nc1nc(C23CC4CC(CC(C4)C2)C3)cs1	i[10 µM]	i	i	?	i	?
Cc1ccc(C)c(N2CCN(C(=O)c3ccc(Cn4c(=S)[nH]c5ccc(N6CCOCC6)cc5c4=O)cc3)CC2)c1	2.8µM	i	i	i	i	5.8µM
O=C(CCN1C(=O)/C(=C/c2ccccc2)SC1=S)N[C@@H](CO)Cc1ccccc1	i	i	?	i	i	?
S=C(Nc1ccc(Cl)cc1)NN1CCOCC1	11µM	?	i	i	i	i
COc1ccc(O)c(/C=N/Nc2nc(C)cc(-c3ccccc3)n2)c1	nt	nt	i	nt	i	?
COc1cc(C=O)ccc1OCCCOc1ccccc1[N+](=O)[O-]	i	?	i	i	i	i
Cc1cnc(NC(=O)CSc2nnc(COc3c(C)cccc3C)o2)s1	11µM	?	i	i	i	i
CCC(CC)C(=O)NC12CC3CC(CC(C3)C1)C2	i	i	i	i	i	i
CCOc1cc(C(=O)NCC2CCCO2)cc(OCC)c1OCC (configuration not stated)	i	i	i	i	i	i
O=C(O)c1cccc(CSc2nnc(-c3ccco3)o2)c1	?	?	i	?	i	i
CCC(=O)N1CCc2cc(S(=O)(=O)CCC(=O)NCCc3ccc(S(N)(=O)=O)cc3)ccc21	i	i	i	i	i	i
COc1ccc(Cc2nnc(NC(=O)c3c(-c4ccccc4)noc3C)s2)cc1	16µM	?	i	i	i	?
COCCNC(=O)C(=O)N/N=C(\C)CC(=O)Nc1ccc2c(c1)OCO2	i	i	i	?	i	i
N=C(c1ccc([N+](=O)[O-])cc1)N1CCCCCC1	i	i	i	i	i	i
CCc1ccc(NC(=S)N(Cc2ccccc2)Cc2ccccn2)cc1	0.32µM	?	i	i	i	i
CC1(C)Cc2ccccc2-c2nnnn21	i	i	i	i	i	i
CC(=O)OCCNc1cc(SCc2ccco2)c2nonc2c1[N+](=O)[O-]	11µM	?	?	?	i	i
COC(=O)c1ccc(/C=C(\C#N)C(=O)NC(C)c2ccccc2)cc1 (configuration not stated)	0.5µM	4.5µM	?	i	i	18µM
COc1ccc2nc(C)cc(Nc3ccc(C)cc3)c2c1	i	i	i	i	i	?
SMILES	RORg inh	Gal4-VP16 FLuc	SW480 rereplic	Chronic BCR inh	Giardia killer	MCF10A rereplic
COc1ccc(N2CCN(C(=S)Nc3cc(C)ccc3C)CC2)cc1	2µM	i	i	i	i	i
Nc1c(C(=O)Nc2ccccc2)c2nc3ccccc3nc2n1CCCN1CCOCC1	11.2µM	?	18.4µM	i	i	10.3µM
CC(Oc1ccc(Cl)cc1Cl)C(=O)Nc1ccc2oc(-c3ccncc3)nc2c1 (configuration not stated)	i	i	?	i	i	9.2µM
COc1ccc(Cl)cc1NC(=O)CN(C)C(=O)CCSc1ccc(C)cc1	nt	nt	i	i	i	i
Cc1ccc2nc(N(CCCN(C)C)C(=O)c3ccc4ncsc4c3)sc2c1	i	i	?	?	i	?
O=C(NC(=S)N(CCO)Cc1ccccc1)c1cc(Br)ccc1Cl	0.79µM	1.8µM	i[1.84 µM]	?	i	i
CC1(C)OC(=O)N(c2ccccc2)C12C=Cc1cc(Br)ccc1O2 (configuration not stated)	i	i	?	?	i	?
C=C(C)COc1ccc(-c2[nH]ncc2-c2ccccc2OC)c(O)c1	8.9µM	13µM	?	?	i	15µM
CCCn1c(C2CCCN2c2nc(-c3cccc(Br)c3)cs2)nc2cc(Cl)c(Cl)cc21 (configuration not stated)	2.5µM	5.6µM	?	i	i	?
COc1ccc2nc(C)cc(NCc3ccc(F)cc3)c2c1	i	i	?	?	i	18.4µM
Cc1ccc(OCC(=O)Nc2sc3c(c2C#N)CC(C)(C)NC3(C)C)cc1	i	i	i	i	i	i
CCOc1cc(NC(=S)Nc2cccc(OC)c2)c(OCC)cc1NC(=O)C1CC1	7.08µM	?	i	i	i	?
O=C(NC1CCCCCC1)c1ccc(Cl)c(S(=O)(=O)N2CCOCC2)c1	i	i	?	i	i	?
CCCCNC(=S)N/N=C/c1ccc(C)s1	1µM	2.5µM	i	i	i	i
COc1ccc(N2CCN(C(=O)[C@@H]3CCCN3C3=NS(=O)(=O)c4ccccc43)CC2)cc1	nt	nt	i	i	i	i
O=C(CSc1nnc(-c2cccnc2)o1)Nc1cccc(F)c1	nt	nt	3.26µM	i	i	i
O=C(N/N=C/c1ccc(N2CCCCC2)o1)c1ccccc1	5µM	5µM	?	?	i	23µM
CCOc1ccc(Br)cc1C(=S)N1CCCC1	i	i	i	i	i	i
Cc1ccc2nc(CSc3nc(C)ccc3C#N)[nH]c2c1	3.5µM	2µM	?	?	-88	?
Cc1cccc(/C=N\NC(=O)c2ccc(Cl)cc2)c1O	6.31µM	12.6µM	?	?	i	i
CCOC(=O)c1c(-c2ccc(OC)cc2)oc2ccc(O)cc12	i	i	i	i	i	?
O=C(Nc1ccc(F)cc1F)c1cccc(C(=O)Nc2ccc(F)cc2F)n1	?	?	16µM	i	i	6.5µM
COc1c(O)cc(O)c2c(=O)cc(-c3ccccc3)oc12	nt	nt	i	?	i	16.4µM
COc1ccccc1Nc1nnc(SCc2nnc(-c3cc(OC)c(OC)c(OC)c3)o2)s1	i	i	?	?	i	21µM
COc1nc(-c2ccccc2)ccc1-c1noc(-c2cccs2)n1	nt	nt	i	nt	i	?
CC(Oc1ccc2c(-c3ccccc3)cc(=O)oc2c1)C(=O)NCC(O)c1ccccc1 (configuration not stated)	i	i	?	i	i	i

Screening data from PubChem.
